A selection: hits, their analogues and other compounds. The true share with any hit is near 0.54%.
PDI turbidity = inhibitors of human PDI, primary screen, biochemical, turbidity, single point, plate reader; Protein disulfide-isomerase (Homo sapiens), P07237; PDI insulin aggregation turbidity, A650, 90 min; inhibition, % at 10 µM; 0.052% of 350,000 active; AID 588391, 2011;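 active = mean inhibition across replicates of 30% or more, whatever share of single replicates reach that level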
Target sequence (P07237 whole entry, looked up): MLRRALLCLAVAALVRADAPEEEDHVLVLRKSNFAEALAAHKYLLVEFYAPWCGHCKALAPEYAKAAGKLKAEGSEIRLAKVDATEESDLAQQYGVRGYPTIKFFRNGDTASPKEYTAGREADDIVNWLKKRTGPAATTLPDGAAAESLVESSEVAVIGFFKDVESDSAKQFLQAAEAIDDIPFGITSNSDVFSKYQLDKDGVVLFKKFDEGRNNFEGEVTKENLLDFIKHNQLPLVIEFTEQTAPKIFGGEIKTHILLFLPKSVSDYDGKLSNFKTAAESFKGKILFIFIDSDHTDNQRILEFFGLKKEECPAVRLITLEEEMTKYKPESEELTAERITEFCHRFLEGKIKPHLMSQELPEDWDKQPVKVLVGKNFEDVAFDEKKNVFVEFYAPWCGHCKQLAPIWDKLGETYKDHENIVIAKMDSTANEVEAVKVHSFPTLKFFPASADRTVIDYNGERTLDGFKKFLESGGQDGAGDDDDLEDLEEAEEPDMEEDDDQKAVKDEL
PvdQ inh = P. aeruginosa PvdQ acylase inhibitors, primary screen, biochemical, fluorescence, plate reader and imaging, single point; purified PvdQ acylase; 0.063% of 340,000 active; inhibition, % at 10 µM; PvdQ acylase [Pseudomonas aeruginosa LESB58]; in the data active = inhibition above about 30%, passing the limit was not always enough;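 also: 0% = vehicle neutral wells and 100% = reference inhibitor wells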
Rtt109 Vps75 = inhibitors of C. albicans Rtt109/Vps75 HAT, primary screen, biochemical, ThioGlo CoA-SH fluorescence, plate reader | Histone acetyltransferase RTT109 (Candida albicans (strain SC5314 / ATCC MYA-2876)), … | purified Rtt109/Vps75, 4 h | inhibition, % at 34.9 µM | AID 540336, 2011 | 0.16% of 330,000 active;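 active = inhibition of at least 50% in every replicate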
ERp5 inh = inhibitors of ERp5-driven insulin aggregation, primary screen, biochemical, turbidity, absorbance 650 nm, single point; 90 min; inhibition, % at 9.99 µM; 0.05% of 350,000 active;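 active = mean replicate inhibition above about 25%, with every replicate also reaching it, limit read from the data, passing the limit was not always enough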
Efflux pump inh = inhibitors of Candida efflux pumps in yeast, primary screen, S. cerevisiae, Nile Red, multiplex. inhibition, % at 10 µM. S. cerevisiae Candida pump triplex. 0.44% of 330,000 active;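 active = plate passing quality check with inhibition over a set limit, or well fluorescence over plate mean plus 4 SD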;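 also: Nile Red retained in pooled yeast measured as flow cytometry median fluorescence; 0% = buffer negative control and 100% = Enniatin B positive control; higher means more Nile Red kept so more efflux inhibition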
Yeast cmpd fluor = counter-screen for efflux pump inhibitors: compound fluorescence | shares compounds with Efflux pump inh | S. cerevisiae AD/pABC3, flow cytometry | fluorescence ratio to DMSO, % at 10 µM | 4% of 1,700 active;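 active = fluorescence ratio to DMSO above its plate's cutoff, the plate mean ratio plus 5 SD, cut at about 210% in these data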;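 also: unstained yeast with no Nile Red so the signal is compound autofluorescence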
CaMdr1 efflux inh = inhibitors of Candida albicans Mdr1 efflux, confirmation, flow cytometry, singleplex, Cherry Pick1 set; AID 588518, 2011; inhibition, % at 10 µM; shares compounds with Efflux pump inh; S. cerevisiae AD/CaMDR1, Nile Red efflux; 1% of 1,700 active; in the data active = inhibition above about 26%;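 also: 0% = DMSO vehicle and 100% = reference inhibitor; higher means more Nile Red retained so more efflux inhibition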
CaCdr2 efflux inh = inhibitors of Candida albicans Cdr2 efflux pump, confirmation, S. cerevisiae AD/CaCDR2, flow cytometry, cherry pick 1, singleplex. shares compounds with Efflux pump inh. Nile Red retention. Nile Red retention ratio vs DMSO, % at 10 µM. 4% of 1,700 active; in the data active = Nile Red retention ratio vs DMSO above about 190%;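 also: higher ratio means more blocking of Cdr2 efflux of the dye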
CaCdr1 efflux inh = inhibitors of Candida albicans Cdr1 efflux pump, confirmation, S. cerevisiae AD/CaCDR1, flow cytometry, cherry pick 1, singleplex; shares compounds with Efflux pump inh; inhibition, % at 10 µM; 1% of 1,700 active; Nile Red efflux;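 active = inhibition above the screen-wide mean plus twice its standard deviation, cut at about 32% in these data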
* hit, by the source's call; / = no result shown; + = active, no number.

SMILES	PDI turbidity	PvdQ inh	Rtt109 Vps75	ERp5 inh	Efflux pump inh	Yeast cmpd fluor	CaMdr1 efflux inh	CaCdr2 efflux inh	CaCdr1 efflux inh
CC(c1ccccc1)n1c(Br)nc2c1c(=O)[nH]c(=O)n2C (stereo not given)	-5	-12	1	-1	0	/	/	/	/
COc1cc(/C=C(\C#N)c2nc3ccccc3n2C)cc(OC)c1O	-2	-8	-2	-3	1.0*	100	0	108	0
Cc1c2cc[n+](CCN3CCCCC3)cc2c(C)c2c1[nH]c1ccc(O)cc12	-40	-8	-3	/	/	107	0	93	0
COc1ccc2c(c1)N(C)/C(=C/c1cccc[n+]1C)S2	5	-10	-11	0	1.1*	196	2	106	1
C/C=C(\C)CN1CCN(c2ccc(C)cc2)CC1	-6	-18	-3	/	0.4*	100	0	91	0
CCOC(=O)C1C(=O)C=C(/C=C/c2ccc(N(C)C)cc2)CC1c1ccccc1 (stereo not given)	13	-15	-2	/	0.6*	588*	0	125	0
COCc1cc(N2CCOCC2)nc(-c2ccccc2)n1	-1	-6	-4	-3	0	/	/	/	/
CCN(CC)S(=O)(=O)c1ccc(C(=O)OCC(=O)NCCN2C(=O)CSC2=O)cc1	-2	-5	-3	6	0	109	0	112	0
CCCSc1cc(N2CCCC2)nc(-c2ccccc2)n1	-4	-1	16	/	0	+	1	127	0
O=C(CN1CCN(CCOCCO)CC1)N1c2ccccc2Sc2ccc(Cl)cc21	0	-4	-5	/	1.4*	105	0	104	0
NS(=O)(=O)c1ccc(CCNC(=O)c2cc(-c3ccccc3)nc3ccccc23)cc1	-4	4	1	/	21*	108	0	94	0
O=C(CSc1nc2ccc(Cl)cc2[nH]1)N1CCN(C(=O)c2ccco2)CC1	-1	-15	4	4	14*	101	0	89	0
CCC1Nc2ncnc(N3CCN(c4ccccn4)CC3)c2N(Cc2ccc(Br)cc2)C1=O (stereo not given)	11	8	5	11	0	112	0	121	0
O=C(c1ccoc1)N1CCC2(CC1)Oc1ccc(F)cc1C(=O)C21CC(c2ccc(Cl)cc2)=NO1 (stereo not given)	-3	-22	-1	-3	5.5*	107	7	110	53*
CCC(=O)N1CCC2(CC1)Oc1ccc(Cl)cc1C(=O)C21CC(c2ccc(Cl)cc2)=NO1 (stereo not given)	-2	-5	0	4	0	107	0	108	0
COc1ccc2c3c(n(C)c2c1)[C@@H](CO)N(C)CC31CCN(C(=O)Nc2c(C)noc2C)CC1	/	/	/	0	/	/	/	/	/
COc1ccc(NC(=O)CSc2nc3c(c(=O)n2-c2ccccc2OC)SCC3)cc1	/	5	-5	6	1.1*	79	0	93	0
COc1ccc2cc(CN(CC3CCCO3)S(=O)(=O)c3ccc(C(C)=O)cc3)c(=O)[nH]c2c1 (stereo not given)	2	8	11	/	0.3*	96	0	109	92*
COc1ccc(CNC(=O)C[C@H]2C[C@H]3c4cc(NS(C)(=O)=O)ccc4O[C@H]3[C@H](CO)O2)cc1	/	/	/	-9	/	/	/	/	/
N#CC(c1ccccc1)c1ccc(C(=O)c2ccc(F)cc2)cc1 (stereo not given)	0	1	6	/	0	/	/	/	/
CC1CCCCC12NC(=O)N(CC(=O)NC1CCCc3ccccc31)C2=O (stereo not given)	-9	-22	-15	-1	0.9*	99	0	101	0
O=C(COC(=O)c1c(Cl)cccc1Cl)NCC1CCCO1 (stereo not given)	12	8	0	4	9.0*	111	0	119	0
COc1ccc2c(c1)OC[C@H]1[C@H]2N2C(=O)c3ccc(C)cc3NC(=O)[C@@]2(C)[C@H]1c1ccccc1	-3	-16	3	/	34*	104	0	106	0
COC(=O)C1=COC(C)C2CN3CCc4c([nH]c5cc(OC)c(OC)cc45)C3CC12 (stereo not given)	/	-12	-10	-3	0.9*	107	0	119	0
CN(C(=O)c1ccc(NC(=O)c2ccco2)cc1)c1ccccc1	9	-2	0	1	0	103	0	93	0
SMILES	PDI turbidity	PvdQ inh	Rtt109 Vps75	ERp5 inh	Efflux pump inh	Yeast cmpd fluor	CaMdr1 efflux inh	CaCdr2 efflux inh	CaCdr1 efflux inh
CCn1ccc(C(=O)Nc2sc3c(c2C(=O)OC)CCC3)n1	-2	-12	-22	-4	0.6*	93	0	95	0
C[C@@H]1CCCCO[C@H](CN(C)C(=O)Cc2ccccc2)[C@@H](C)CN([C@H](C)CO)C(=O)c2cc(NS(=O)(=O)c3ccc(Cl)cc3)ccc2O1	/	/	/	-1	/	/	/	/	/
CC(C)Sc1cc(N2CCOCC2)nc(-c2ccccc2)n1	-6	-13	-4	/	0	106	0	108	0
Cc1ccccc1CS(=O)(=O)c1nnc([C@H](CC(C)C)NC(=O)OC(C)(C)C)o1	-4	-16	2	3	0	/	/	/	/
NC(=O)C1CCN(c2nc(-c3ccccc3F)cs2)CC1	-3	-14	3	3	7.5*	100	0	103	0
COc1nc(NC23CC4CC(CC(C4)C2)C3)nc(OC)n1	-2	10	3	/	0.5*	104	0	103	0
COc1ccc(/C=C/C(=O)c2ccc([N+](=O)[O-])o2)cc1OC	/	/	/	8	/	/	/	/	/
Cc1cc2ccccc2n1CCNC(=O)c1ccccc1	-2	3	-2	/	0	/	/	/	/
COc1ccc(CNC(=O)c2cc3c(s2)CN(Cc2ccccc2)C3)cc1	14	-10	4	4	0.5*	99	0	100	0
Cc1ccc(OCc2nc3c4c(ncn3n2)-c2ccccc2CC42CCCC2)cc1	1	-13	4	/	0	/	/	/	/
Cc1cc(C)cc(NC(=O)c2ccc(NC(=O)c3ccco3)cc2)c1	12	1	-8	-2	0	105	0	91	0
Cc1ccc(Cn2nnc3c(=O)[nH]c(C4CCN(S(=O)(=O)c5ccc(C)cc5)CC4)nc32)cc1	3	-7	-4	/	0	100	0	112	1
CSc1nc2ccc(S(N)(=O)=O)cc2s1	-1	10	9	-4	12*	101	0	106	0
